Screening data from PubChem.
HT1080NT lethal – qHTS for induction of synthetic lethality in tumor cells producing 2HG: qHTS for the HT-1080-NT fibrosarcoma cell line. HT-1080-NT fibrosarcoma viability, CellTiter-Glo ATP luminescence, 48 h. Potency, µM (highest dose often 46.1 µM), for the others: at the highest dose activity, negative = less viability, most hits filed as cytotoxic. 360,000 tested, 1.6% active;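 further: NT is the 2HG producing partner of a matched IDH1 knockdown line; potency means the concentration at half of the fitted maximal effect; 0% = DMSO-treated cells and -100% = media-only wells without cells; nearly all actives have a fitted effect of over 55% in size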
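Read-out is CellTiter-Glo luminescence after 10 minutes at room temperature, following 48 hours' compound treatment of HT-1080-NT cells (750 cells/well, RPMI, 5% FBS, 37 degrees C).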
DT40 TDP1 no CPT – qHTS for Inhibitors of human tyrosyl-DNA phosphodiesterase 1 (TDP1): qHTS in cells in absence of CPT | DT40 Tdp1-/- hTDP1 cells, no CPT, ATP luminescence, 48 h | Potency, µM (titrated, usually from 46.2 µM), inactives show at the top dose activity change, negative = growth inhibition, usual class: inhibitors | 420,000 tested, 15% active; further: potency means the concentration at half of the fitted maximal effect; nearly all actives have a fitted effect of over 55% in size
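Stably hTDP1-transfected Tdp1-null chicken DT40 cells were treated with library compounds minus camptothecin and grown for at least 48 hr at 37 °C, after which cellular ATP was quantified by luminescence.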
IL1B secr inh – qHTS for Inhibitors of Inflammasome Signaling: IL-1-beta AlphaLISA Primary Screen; THP-1 LPS/ATP IL-1B secretion, AlphaLISA, 16 h; stronger effect = lower value; activity change, % at 57.5 µM; 360,000 tested, 4.7% active; in the data active means activity change below about -50%; inconclusive means mostly about -30% to -49%
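Secreted IL-1B measured by AlphaLISA bead assay after 16 h compound exposure of THP-1 cells; compounds (final up to 57.5 uM) added 1 h before LPS (250 ng/mL) and ATP (1.25 mM) stimulation; lower signal means less secretion.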
DT40 TDP1 CPT – qHTS for Inhibitors of human tyrosyl-DNA phosphodiesterase 1 (TDP1): qHTS in cells in presence of CPT | chicken DT40 Tdp1-/-;hTDP1 cells + 20 nM CPT, ATP luminescence, 48 h | Potency, µM (titrated, usually from 46.2 µM), for the others: at the top dose activity change, negative = growth inhibition, most hits filed as inhibitors | 420,000 tested, 12% active; further: potency means the concentration at half of the fitted maximal effect; nearly all actives have a fitted effect of over 55% in size
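Cell growth measured by CellTiter-Glo luminescence after a minimum 48 h, 37 C compound exposure with 20 nM CPT in Tdp1-knockout DT40 cells stably expressing hTDP1, seeded 400/well; qHTS titration format.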
HT1080 IDH1KD tx – qHTS for induction of synthetic lethality in tumor cells producing 2HG: qHTS for the HT-1080-IDH1KD cell line | AID 686971, 2013 | Potency, µM (titrated, usually from 46.1 µM), for inactives: at the top dose activity, negative = toxicity, most hits filed as cytotoxic | 360,000 tested, 2% active | HT-1080 IDH1 knockdown viability, ATP luminescence, 48 h;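 further: potency means the concentration at half of the fitted maximal effect; 0% = DMSO wells and -100% = cell-free medium wells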
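Knockdown cells (IDH1KD HT-1080) received compounds 2 h after plating at 750 cells/well and were kept 48 h at 37 °C in 5% FBS RPMI. A CellTiter-Glo luminescence read gave % activity for curve fitting.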
Active calls of the source: *; ? = inconclusive; . = no result given; ! = not active in a repeat. Only some compounds are listed: those with a hit (about 19% of all), similar ones and a draw of the others. Unless noted, the call rests on the fitted dose curve; in most records, active means well fitted curve in the direction sought with a large enough effect; inconclusive means small, poorly fitted or top-dose-only effect, or another doubt; inactive means no such curve, though single readings can be large; an effect the other way counts as inactive or inconclusive. Unless noted, on the % scale 0 is the no-effect control and ±100 the full control effect.

SMILES | HT1080NT lethal | DT40 TDP1 no CPT | IL1B secr inh | DT40 TDP1 CPT | HT1080 IDH1KD tx
N#Cc1ccc(CN2CCN(C(=O)c3cc(C4CC4)nn3-c3ccccc3)CC2)cc1 | -4% | 21µM* | -3 | 23µM* | 0%
CC(Oc1ccc(Cl)cc1)c1ccnn1S(=O)(=O)c1ccc(Cl)cc1 (stereo unspecified) | -11% | -14% | -21 | -12% | -15%
CCn1ncc(NC(=S)Nc2ccc3c(c2)OCO3)c1C(N)=O | -7% | -11% | 2 | -1% | 6%
O=C(Nc1ccccn1)C(c1ccccc1)c1ccccc1 | -10% | 21µM* | 33 | 15µM* | -1%
CCOc1ccc2nc(Cl)c(C3CC(c4ccco4)=NN3S(=O)(=O)c3ccccc3)cc2c1 (stereo unspecified) | -8% | ? | -10 | -25% | 0%
CC1(C(=O)Nc2ccc(Cl)cc2)Cc2c(-c3cccc(C(F)(F)F)c3)ccnc2O1 (stereo unspecified) | ? | 23µM* | -4 | ? | ?
COc1ccc(-c2c(C)cc3oc(=O)cc(-c4ccccc4)c3c2C)cc1 | -14% | ? | 10 | 23µM* | -12%
CCCCCCCCN1C(=O)[C@H](CC(=O)NCCC(C)C)C[C@@]2(C(=O)OC)CC(C)(C)CC=C12 | -14% | ? | -7 | ? | -14%
COc1ccc(S(=O)(=O)N2CCN(Cc3cccc(F)c3)CC2)cc1 | ? | 29µM* | -23 | -4% | 3%
Cc1ccccc1-n1ncc2c(SCC(=O)N3c4ccccc4CC3C)ncnc21 (stereo unspecified) | ? | 20µM* | -92* | 29µM* | ?
CC(=O)c1cccc(NCC(=O)Nc2cccc(S(=O)(=O)N3CCCCC3)c2)c1 | 1% | ? | -6 | ? | -1%
COc1ccc(CN2C=C3C(=O)C(C)(OC(=O)C4CCCC4)C(=O)C=C3C=C2c2ccsc2)cc1 (stereo unspecified) | -12% | 12µM* | -3 | ? | 0%
CCCC(NC(=O)CCl)c1ccccc1 (stereo unspecified) | ? | 29µM* | -92* | 13µM* | ?
O=C(CN1C(=O)NC2(CCCCC2)C1=O)Nc1cc(C(F)(F)F)ccc1N1CCCCC1 | -11% | ? | 14 | ? | -12%
COc1ccccc1C1CC(=O)Nc2cc3c(cc21)OCCO3 (stereo unspecified) | 2.2µM* | 5.2µM* | 42 | 5.2µM* | 1.8µM*
O=S(=O)(NCc1ccc(F)cc1)c1ccc(-c2cnc(C3CC3)o2)cc1 | ? | 10µM*! | 8 | 18µM* | ?
CC(C(=O)Nc1cc([N+](=O)[O-])ccc1Cl)N1CCN(c2ccccc2O)CC1 (stereo unspecified) | ? | 13µM* | 6 | ? | ?
COc1ccc2cc(C(=O)N3CCC(Cc4ccccc4)CC3)[nH]c2c1 | -3% | ? | -7 | ? | 0%
COc1ccc(-n2c(C)cc(C(=O)Cn3c(NCCO)nc4ccccc43)c2C)cc1 | -18% | 21µM* | 42 | ? | -26%
CC(C)C(=O)Nc1cccc(-c2nc3ccccc3o2)c1 | -5% | ? | 0 | -17% | -7%
Cc1ccc(-n2nc(C)c(C(=O)Nc3cccc(C(=O)NC4CC4)c3)n2)c(C)c1 | -10% | 8.2µM* | -28 | 12µM* | -22%
CCc1nc2c(OCC3COc4ccccc4O3)cccn2c1N(C)C(=O)c1cccc(OC)c1 (stereo unspecified) | -1% | ? | -11 | ? | 0%
Cc1ccc(CN(Cc2ccco2)C(=O)COc2ccc(Cl)cc2Cl)cc1 | . | 18µM* | . | ? | .
COc1ccccc1NC(=O)c1c(-c2ccc(C)cc2)nnc2ccccc12 | . | ? | . | 18µM* | .
Cc1cc(C)cc(SCc2noc(C(=O)NCCN(C)C)c2C(=O)NCCN(C)C)c1 | 18µM* | 15µM* | -16 | ? | ?
SMILES | HT1080NT lethal | DT40 TDP1 no CPT | IL1B secr inh | DT40 TDP1 CPT | HT1080 IDH1KD tx
CCCCCCCCN1C(=O)[C@H](CC(=O)NCCC(C)C)C[C@@]2(C(=O)OCC)CCC=C12 | -1% | 21µM* | 9 | 21µM* | ?
Cc1ccc(-c2nnc(N3CCN(C(=O)COc4cccc(C)c4)CC3)c3ccccc23)cc1 | -1% | ? | -86* | ? | -20%
Cc1ccc(S(=O)(=O)N2C[C@@H]3[C@H]4CC[C@H](C4)[C@@H]3[C@@H](C)[C@@H]2c2cccn2Cc2ccccc2)cc1 | -4% | ? | -9 | -15% | -8%
COC(=O)c1c(NC(=O)COc2ccccc2Cl)sc2c1CCC(C(C)(C)C)C2 (stereo unspecified) | . | -27% | . | -15% | .
CC(=O)Nc1ccc(S(=O)(=O)N2CCN=C2SCc2ccc(F)cc2)cc1 | -19% | 26µM* | -15 | 18µM* | -15%
CCc1ccc(/C=C2\SC(=S)N(CCCC(=O)N3CCN(C)CC3)C2=O)cc1 | -19% | ? | -55* | ? | ?
O=[N+]([O-])c1ccc(C=Nc2cccc3ccccc23)s1 | -23% | 21µM* | -97* | 21µM* | 23µM*
O=C(/C=C/c1ccco1)NC(=S)Nc1ccc(O)c(-c2nc3ccccc3s2)c1 | ? | 21µM* | 26 | 18µM* | ?
Nc1cc([N+](=O)[O-])ccc1OCc1ccccc1 | -3% | ? | 7 | 18µM* | -15%
O=C(NCCCN1CCOCC1)c1ccc(Sc2ccc(F)cc2)c([N+](=O)[O-])c1 | 3% | 16µM* | -28 | ? | 2%
CC(C)(C)OC(=O)N[C@@H](Cc1ccccc1)c1nnc(S(=O)(=O)Cc2cccc(F)c2)o1 | ? | 1.3µM* | -80* | 1.3µM* | 23µM*
CC(OC(=O)CNC(=O)c1ccc(F)cc1)C(=O)Nc1ccc(S(=O)(=O)N2CCOCC2)cc1 (stereo unspecified) | ? | 3% | 0 | -5% | 7%
Cn1c(SCC(=O)N2c3ccccc3Sc3ccc(Cl)cc32)nnc1-c1ccco1 | 0% | ? | -13 | 21µM* | 7%
O=C(Nn1c(C2CCCCC2)nc2ccccc2c1=O)c1ccc(Cl)c([N+](=O)[O-])c1 | ? | ? | -224* | ? | ?
COc1ccc(CCNc2nc3c(c(=O)n(C)c(=O)n3C)n2Cc2ccccc2Cl)cc1OC | . | 7.3µM* | . | 13µM* | .
CCOC(=O)C(CCc1ccccn1)c1ccccc1 (stereo unspecified) | 2% | ? | -1 | ? | -1%
CN1CCN(C(=O)CCN2C(=O)/C(=C\c3ccc(Cl)cc3)SC2=S)CC1 | 3% | ? | -22 | 18µM* | 0%
CCNc1nc2c(c(=O)[nH]c(=O)n2C)n1CCCc1ccccc1 | 5% | -30% | 7 | 2% | 2%
COc1ccc(C(CNC(=O)COc2ccccc2C)N2CCCCC2)cc1 (stereo unspecified) | 0% | 16µM* | -6 | 21µM* | 1%
COc1ccc(CNC(=O)COC(=O)c2ccc3ncsc3c2)cc1OC | 0% | 1% | -1 | -1% | 7%
